# Laboratory results published in ChEMBL document CHEMBL1961873, “Compounds: GSK PKIS; Assays: Nanosyn kinase panel” (2012).
# Target: Calcium/calmodulin-dependent protein kinase type 1D (Homo sapiens) (UniProt Q8IU85);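 further: reported figure is the mean percent inhibition of CAMK1D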
# Conditions: at 1 µM
# Calcium/calmodulin-dependent protein kinase type 1D (Homo sapiens), sequence (Q8IU85 whole entry, looked up): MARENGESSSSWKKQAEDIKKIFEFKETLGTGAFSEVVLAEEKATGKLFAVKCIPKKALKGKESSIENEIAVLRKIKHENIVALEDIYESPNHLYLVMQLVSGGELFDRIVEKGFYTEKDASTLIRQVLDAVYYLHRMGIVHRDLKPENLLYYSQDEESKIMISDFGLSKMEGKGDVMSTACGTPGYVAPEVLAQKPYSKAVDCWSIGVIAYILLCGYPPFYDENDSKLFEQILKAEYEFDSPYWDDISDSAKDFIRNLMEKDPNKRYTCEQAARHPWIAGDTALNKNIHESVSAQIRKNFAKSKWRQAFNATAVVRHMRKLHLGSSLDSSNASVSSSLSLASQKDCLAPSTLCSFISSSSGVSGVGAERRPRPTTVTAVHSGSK
row,SMILES,inhibition [%]
1,CCn1c(-c2nonc2N)nc2c(C#CC(C)(C)O)nc(CN3CCCC3)cc21,2.08
2,CCn1c(-c2nonc2N)nc2c(N3CCCC3)nccc21,-0.81
3,[O-][S+]1CCN(Cc2ccc(-c3ccc4ncnc(Nc5ccc(OCc6ccccc6)c(F)c5)c4c3)o2)CC1,1.4
4,CCCN1CCC=C(c2ccc(Nc3nc(Nc4ccccc4C(N)=O)c4cc[nH]c4n3)c(C)c2)C1,12.8
5,CC1=C(C(=O)Nc2ccc3[nH]ncc3c2)C(c2ccc(F)cc2)NC(=O)N1 (configuration not stated),-0.14
6,COc1cccc(-n2ncc3c(N/N=C/c4cccc(F)c4)ncnc32)c1,1.96
7,Cc1ccc(C(=O)NC2CCCCC2)cc1-c1ccc(C(=O)NCC2CC2)cc1,2.73
8,Nc1ncnc2occ(-c3ccc(NC(=O)Nc4cc(C(F)(F)F)cc(C(F)(F)F)c4)cc3)c12,4.38
9,CC(C)=Cc1cccc2c1/C(=N/Nc1ccc(S(N)(=O)=O)cc1)C(=O)N2,1.3
10,CC1=C(C(=O)Nc2ccc3[nH]ncc3c2)C(c2ccc3ccccc3c2)CC(=O)N1 (configuration not stated),0.49
11,COc1ccc(-c2ccncc2)cc1C(N)=O,1.22
12,COc1cc2ncn(-c3cc(OCc4ccccc4Cl)c(C(N)=O)s3)c2cc1OC,3.64
13,CCn1c(-c2nonc2N)nc2cnc(Oc3cccc(NC(=O)c4ccc(OCCN5CCOCC5)cc4)c3)cc21,2.35
14,CN(C)c1cc2c(Nc3ccc4nc(Cc5ccccc5)[nH]c4c3)ncnc2cn1,0.72
15,N#Cc1c(NC(=O)c2cccc3ccccc23)sc2c1CCCC2,2.77
16,Cc1cccc(-c2n[nH]cc2-c2ccc3ncccc3n2)n1,1.08
17,NS(=O)(=O)c1cccc(-c2ccc3c(NC(=O)C4CC4)n[nH]c3c2)c1,-0.98
18,O=C1NC(=O)C(c2cccc(Cl)c2)=C1Nc1ccc(O)c(Cl)c1,5.88

# Target: Calcium/calmodulin-dependent protein kinase type II subunit alpha (Homo sapiens) (UniProt Q9UQM7);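 further: reported values are averages (mean inhibition of CAMK2A)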
# Sequence (Q9UQM7 whole entry): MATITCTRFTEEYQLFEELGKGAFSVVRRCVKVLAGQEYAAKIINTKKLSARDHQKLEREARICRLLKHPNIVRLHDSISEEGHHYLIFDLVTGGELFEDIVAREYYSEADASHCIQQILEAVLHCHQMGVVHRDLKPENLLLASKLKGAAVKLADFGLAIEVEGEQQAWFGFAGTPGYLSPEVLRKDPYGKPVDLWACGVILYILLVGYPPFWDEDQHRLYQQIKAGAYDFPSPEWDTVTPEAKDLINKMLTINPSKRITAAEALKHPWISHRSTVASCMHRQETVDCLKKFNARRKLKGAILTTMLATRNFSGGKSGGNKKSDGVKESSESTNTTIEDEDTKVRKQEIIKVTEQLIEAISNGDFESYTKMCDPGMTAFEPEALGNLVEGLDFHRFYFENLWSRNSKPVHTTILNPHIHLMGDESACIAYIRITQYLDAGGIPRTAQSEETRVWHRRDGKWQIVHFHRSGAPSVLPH
# Conditions: at 0.1 µM
row,SMILES,inhibition [%]
1,COc1cc2ncn(-c3cc(O[C@H](C)c4ccccc4Cl)c(C(N)=O)s3)c2cc1OC,3.24
2,NC(=O)c1ccc(-c2nc(-c3ccccn3)c(-c3ccc4c(c3)OCO4)[nH]2)cc1,1.86
3,Cn1cc(C=C2C(=O)Nc3cccnc32)c2ccccc21,1.58
4,CNC(=O)c1cncc(/C=C/c2c(Cl)cccc2Cl)c1,3
5,COc1cc2ncn(-c3cc(OCc4ccccc4C(F)(F)F)c(C(N)=O)s3)c2cc1OC,2.39
6,O=C1Nc2ccc(C(=O)c3ccco3)cc2C1=Cc1cc(Cl)c(O)c(Cl)c1,3.4
7,COc1ccc(-c2nn3ncccc3c2-c2ccnc(Nc3ccc(Cl)c(C(F)(F)F)c3)n2)cc1,1.97
8,CS(=O)(=O)Nc1ccc(N/C=C2\C(=O)Nc3ccccc32)cc1,-3.83
9,Fc1cccc(COc2ccc(Nc3ncnc4sc(-c5cccs5)cc34)cc2Cl)c1,-3
10,CCN1CCC(CC(=O)Nc2n[nH]c3nc(-c4cccs4)c(Br)cc23)CC1,-4.08
11,O=C1NC(=O)C(c2ccccc2Cl)=C1Nc1cccc(O)c1,3.22
12,CCn1c(-c2nonc2N)nc2cncc(C(=O)N3CCNCC3)c21,4.62
13,CN1CCC(C(=O)Nc2n[nH]c3nnc(-c4ccccc4)cc23)CC1,3.75
14,CS(=O)(=O)CCN(CC#N)Cc1ccc(-c2ccc3ncnc(Nc4ccc(OCc5cccc(F)c5)c(Cl)c4)c3c2)o1,-0.98
15,COc1ccc(-c2coc3ncnc(N)c23)cc1,3.92
16,Cc1ccc(NC(=O)c2ccnc(N3CCCC3)c2)cc1-c1ccc(C(=O)NCC2CC2)cc1,4.45
17,CCn1c(-c2nonc2N)nc2c(C#CC(C)(C)O)nc(CN3CCCC3)cc21,-0.97

row,SMILES,inhibition [%]
1,CCn1c(-c2nonc2N)nc2c(N3CCCC3)nccc21,-1.53
2,[O-][S+]1CCN(Cc2ccc(-c3ccc4ncnc(Nc5ccc(OCc6ccccc6)c(F)c5)c4c3)o2)CC1,1.36
3,CCCN1CCC=C(c2ccc(Nc3nc(Nc4ccccc4C(N)=O)c4cc[nH]c4n3)c(C)c2)C1,3.75
4,CC1=C(C(=O)Nc2ccc3[nH]ncc3c2)C(c2ccc(F)cc2)NC(=O)N1 (configuration not stated),-0.47
5,COc1cccc(-n2ncc3c(N/N=C/c4cccc(F)c4)ncnc32)c1,1.19
6,Cc1ccc(C(=O)NC2CCCCC2)cc1-c1ccc(C(=O)NCC2CC2)cc1,4.8
7,Nc1ncnc2occ(-c3ccc(NC(=O)Nc4cc(C(F)(F)F)cc(C(F)(F)F)c4)cc3)c12,3.17
8,CC(C)=Cc1cccc2c1/C(=N/Nc1ccc(S(N)(=O)=O)cc1)C(=O)N2,2.92
9,CC1=C(C(=O)Nc2ccc3[nH]ncc3c2)C(c2ccc3ccccc3c2)CC(=O)N1 (configuration not stated),-0.08
10,COc1ccc(-c2ccncc2)cc1C(N)=O,1.71
11,COc1cc2ncn(-c3cc(OCc4ccccc4Cl)c(C(N)=O)s3)c2cc1OC,-2.74
12,CCn1c(-c2nonc2N)nc2cnc(Oc3cccc(NC(=O)c4ccc(OCCN5CCOCC5)cc4)c3)cc21,1.46
13,CN(C)c1cc2c(Nc3ccc4nc(Cc5ccccc5)[nH]c4c3)ncnc2cn1,4.11
14,N#Cc1c(NC(=O)c2cccc3ccccc23)sc2c1CCCC2,1.29
15,Cc1cccc(-c2n[nH]cc2-c2ccc3ncccc3n2)n1,-1.03
16,NS(=O)(=O)c1cccc(-c2ccc3c(NC(=O)C4CC4)n[nH]c3c2)c1,-4.43
17,O=C1NC(=O)C(c2cccc(Cl)c2)=C1Nc1ccc(O)c(Cl)c1,3.72
